# TDP1 cell noCPT: qHTS for Inhibitors of human tyrosyl-DNA phosphodiesterase 1 (TDP1): qHTS in cells in absence of CPT. hit rate 15% among 420,000. Potency, µM (doses to about 46.2 µM), for inactives: top-dose activity change, negative = growth inhibition, most hits filed as inhibitors. DT40 Tdp1-/- hTDP1 cells, no CPT, ATP luminescence, 48 h; note: nearly all actives have a fitted effect of over 55% in size
#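 DT40 Tdp1-/-;hTDP1 cells, no CPT (DMSO vehicle only), 400 cells/well; compounds pin-transferred; ≥48 hr, 37 °C; CellTiter-Glo 30 min RT dark, luminescence read.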
# ALOX12 inh: inhibitors of human 12S-lipoxygenase ALOX12. P18054. AID 1671190. Potency, µM (doses to about 108 µM), inactives show at the highest dose activity change, negative = inhibition, actives largely listed as inhibitors. purified 12hLO, xylenol orange hydroperoxide absorbance. hit rate 1.1% among 580,000
#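 Hydroperoxide product was detected by ferrous iron/xylenol orange as the 573 to 405 nm absorbance ratio. Arachidonic acid at 40 uM (final) was turned over for 30 min at room temperature by 150 nM human 12hLO, pH 7.0 Hepes buffer, after 15 min compound preincubation.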
# Gal4-VP16 FLuc: counter-screen for ROR gamma inhibitors: Gal4-VP16 reporter; hit rate 3.5% among 310,000; AID 2546; Drosophila S2 Gal4-VP16 UAS-luciferase, luminescence, 20 h; Potency, µM (series often up to 53.6 µM), without a hit: top-dose activity, negative = inhibition, hits mostly inhibitors;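 note: Gal4-VP16 expression switched on by copper sulfate through the metallothionein promoter; nearly all actives have a fitted effect of over 50% in size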
# RORgamma inh: inhibitors of mouse ROR gamma transcriptional activity; P51450; Drosophila S2 Gal4-RORgamma UAS-luciferase reporter, 20 h; Potency, µM (series often up to 53.6 µM), for inactives: at the highest dose activity change, negative = inhibition, usual class: inhibitors; hit rate 5.4% among 310,000; AID 2551; note: nearly all actives have a fitted effect of over 60% in size
# Target sequence (P51450 whole entry, looked up, the tested form may be a part): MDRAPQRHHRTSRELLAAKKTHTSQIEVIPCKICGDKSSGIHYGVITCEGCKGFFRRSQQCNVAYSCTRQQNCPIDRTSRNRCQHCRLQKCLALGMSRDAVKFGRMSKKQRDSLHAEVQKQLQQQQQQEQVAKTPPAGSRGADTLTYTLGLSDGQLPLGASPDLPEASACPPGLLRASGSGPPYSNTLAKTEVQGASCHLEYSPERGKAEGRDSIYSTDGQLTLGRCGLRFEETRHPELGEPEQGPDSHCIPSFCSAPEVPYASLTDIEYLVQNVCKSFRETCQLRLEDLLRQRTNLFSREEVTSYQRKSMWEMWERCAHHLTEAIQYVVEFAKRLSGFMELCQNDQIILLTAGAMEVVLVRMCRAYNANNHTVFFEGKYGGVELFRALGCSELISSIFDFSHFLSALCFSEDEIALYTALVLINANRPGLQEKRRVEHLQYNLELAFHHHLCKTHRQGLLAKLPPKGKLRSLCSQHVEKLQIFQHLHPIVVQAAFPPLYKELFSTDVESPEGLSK
#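 Read-out: Photinus luciferase luminescence; inhibitors lower reporter signal. Insect Schneider cells with Gal4-ROR gamma fusion under metallothionein promoter, UAS reporter; 700 uM final copper sulfate induction, 20 hr, ambient temperature.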
# ELG1 DNA repair: ELG1-dependent DNA repair inhibition; HEK293T ELG1-luciferase reporter, luminescence, 16 h; DNA damage induced by 5-fluorouridine; Potency, µM (titrated, usually from 46.1 µM), for inactives: top-dose activity change, negative = inhibition, hits mostly inhibitors; hit rate 2.3% among 330,000; note: nearly all actives have a fitted effect of over 55% in size
#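 Overnight (16 hr) co-exposure of 2,000 cells/well to 5-fluorouridine and compound at 37 °C preceded detection. Luciferase was quantified via ONE-Glo luminescence; loss of signal denotes inhibition.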
# DT40 TDP1 CPT: growth inhibition of DT40 Tdp1-/-;hTDP1 cells with camptothecin (screen for TDP1 inhibitors). chicken DT40 Tdp1-/-;hTDP1 cells + 20 nM CPT, ATP luminescence, 48 h. Potency, µM (highest dose often 46.2 µM), inactives show at the highest dose activity change, negative = growth inhibition, actives largely listed as inhibitors. hit rate 12% among 420,000; note: nearly all actives have a fitted effect of over 55% in size
#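 Chicken DT40 Tdp1-/- cells complemented with human TDP1, 400 cells/well, exposed to compounds plus 20 nM camptothecin for at least 48 h at 37 C; viability read as ATP content by CellTiter-Glo luminescence.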
# * = called active by the depositor; ? = inconclusive; . = no result given; ! = not confirmed by another sample; [ ] = another dose, or the depositor's remark. This is a sample that favours compounds with a hit; in the whole collection about 15% have one here. Calls come from the whole dose curve; as a rule, active = well fitted curve in the direction sought with a large enough effect; inconclusive = small, poorly fitted or top-dose-only effect, or another doubt; inactive = no such curve, though single readings can be large; an effect the other way counts as inactive or inconclusive. % is set by controls: 0 for no effect and ±100 for the full control effect; potency is the fitted concentration of half-maximal effect.
SMILES,TDP1 cell noCPT,ALOX12 inh,Gal4-VP16 FLuc,RORgamma inh,ELG1 DNA repair,DT40 TDP1 CPT
O=S(=O)(Nc1ccc2cn[nH]c2c1)c1ccc(Cl)cc1C(F)(F)F,.,-28.5%,.,.,.,.
c1cncc(CNc2ncncc2-c2cccnc2)c1,9.4%,?,-2.7%,-0.1%,.,13.3%
CN1c2cc(C(N)=O)ccc2C(=O)N2CCCC21 (centres undefined),.,16.5%,.,.,.,.
COc1ccc(OC)c(NC(=O)CSc2c3c(nc4ccccc24)CCCC3)c1,7.31µM*,?,.,.,.,?
COc1ccc(CCC(=O)N2CCc3ccccc32)cc1,?,0.0%,4.1%,4.1%,?,-12.4%
C=CCNc1nnc(SC2CC(=O)N(c3ccc(OCCC)cc3)C2=O)s1 (centres undefined),4.11µM*,-8.0%,17.8µM*,?,0.0%,1.84µM*
COCCn1c(COc2ccc(S(C)(=O)=O)cc2)nnc1C1CC(N)C1 (centres undefined),.,7.1%,.,.,.,.
CCC(C(=O)Nc1cc(OC)ccc1OC)n1nc(-c2ccccc2)c2c(c1=O)CCCC2 (centres undefined),18.4µM*,-15.6%,.,.,.,16.4µM*
Cn1cnc2c1c(=O)n(CCCSc1nnc(-c3ccccc3)o1)c(=O)n2C,.,5.9%,.,.,.,.
CCC1(CC)Cc2ccccc2C(=O)N1,-0.6%,-19.9%,-3.1%,3.4%,-3.1%,3.0%
C=CCn1c(SCc2csc(-c3ccc(Cl)cc3)n2)nnc1-c1ccccc1OC,?,-25.1%,-3.9%,?,?,23.1µM*
COc1ccc(NC(=O)CSc2nc(C3CC3)nc3ccccc23)c(OC)c1,23.1µM*,13.6%,-16.0%,-37.6%,-17.1%,-20.2%
O=C(NCc1nnc2n1CCN(Cc1ccc(C(F)(F)F)cc1)CC2)c1cccc(F)c1,?,3.8%,.,.,.,18.4%[9.04 µM]
O=C(C1CCN(Cc2ccco2)CC1)N1CCC2(CCCNC2=O)C1 (centres undefined),.,43.5%,.,.,.,.
O=C(CC1C(=O)OCCN1Cc1ccccc1)Nc1cc(Cl)cc(Cl)c1 (centres undefined),.,-9.0%,.,.,.,.
COc1ccc(CCNCC(C)c2ccccc2)cc1 (centres undefined),-20.2%,?,-6.0%,-15.6%,3.8%,-10.1%
COC(=O)c1ccc2c(c1)C(C)(C)C(/C=C/c1ccccc1O)=[N+]2C,3.16µM*,?,-5.7%,40.7%,6.51µM*,3.16µM*
COC(=O)c1ccc(C(=O)NCC2CCCCC2)cc1,.,-2.7%,.,.,.,.
C=CCOc1ccc(C(=O)/C=C2/C(=O)Nc3ccccc32)cc1,13µM*,-26.6%,-16.6%,?,-4.2%,16.4µM*
CCS(=O)(=O)Nc1ccc(C(=O)CC2(O)C(=O)Nc3ccc(Br)cc32)cc1 (centres undefined),6.51µM*,0.0%,0.2%,-15.1%,-13.5%,20.6µM*
Cc1cc(C(F)(F)F)nn1CC(=O)N1CC[C@H](CO)[C@H](NC(=O)C2CC2)C1,.,15.1%,.,.,.,.
C/C=C/CSc1nc2c(c(=O)n(C)c(=O)n2C)n1Cc1ccc(Cl)cc1,.,-22.7%,.,.,.,.
CCC(=O)Nc1c2c(nn1-c1cccc(Cl)c1)CSC2,0.731µM*,?,10.9%,-5.8%,-1.1%,-10.4%
CNC[C@H](O)c1ccc(O)c(O)c1,11.9µM*!,1.4µM*!,-2.6%,?,7.0%,8.41µM*!
CCOCCOC1CCN(C(=O)Nc2cccc(C)c2)CC1,.,57.6%,.,.,.,.
SMILES,TDP1 cell noCPT,ALOX12 inh,Gal4-VP16 FLuc,RORgamma inh,ELG1 DNA repair,DT40 TDP1 CPT
COc1ccc(OC)c(-c2cc(C(=O)Nc3c(C)nn(Cc4ccccc4)c3C)no2)c1,23.1µM*,1.8%,-17.3%,?,?,18.4µM*
CCCCNC(=O)C1CCN(c2nc3ccccc3nc2C(F)(F)F)CC1,?,-12.8%,.,.,.,16.4µM*
CCN1CCN(CCOc2ccc(Cl)cc2)CC1,-11.0%,1.41µM*,5.1%,-0.1%,-0.9%,-3.8%
COCC(=O)N(C1CCOCC1)C1CCN(C(=O)c2cccc(C)c2)CC1,.,14.4%,.,.,.,.
CS(=O)(=O)N1CCN(C(C(=O)O)c2c[nH]c3ccccc23)CC1 (centres undefined),.,-6.3%,.,.,.,.
O=C(CCCCCNc1nc(=S)[nH]c2ccccc12)NCc1ccccc1Cl,.,-10.3%,?,17.8µM*,0.0%,.
COc1ccc(CNC(=O)c2cc(-c3ccc(Br)s3)nc3ccccc23)c(OC)c1,14.6µM*,2.4%,.,.,.,?
O=C(NC(=S)Nc1ccccc1O)c1ccc(Cl)cc1Cl,29.1µM*,?,7.08µM*,2.51µM*,?,18.4µM*
CCNC(=S)N/N=C/c1ccc(OCc2ccc(C(=O)OC)cc2)cc1,?,-4.3%,?,3.16µM*,12.9%,-18.1%
CC(=O)Oc1cc2c(c(C)c1OC(C)=O)CC=C1[C@@]2(C)CC[C@@]2(C)[C@H]3C[C@](C)(C(=O)O)CC[C@]3(C)CC[C@]12C,.,-25.0%,.,.,.,.
O=C(NC(=S)Nn1cnnc1)c1ccc(F)cc1Cl,1.1%,15.8µM*,-4.8%,-2.9%,11.6%,11.2%
COC(=O)c1ccc(C23CC4(C2)[C@H](CN(C)[C@@H]4c2ccccc2)C3c2ccc(Cl)nc2)cc1 (some centres undefined),14.6µM*,-8.0%,-4.0%,0.6%,-7.0%,?
O=C(/C=C/c1ccccc1)Nc1nc2n(n1)C(c1ccc(Cl)cc1)C=C(c1ccccc1)N2 (centres undefined),23.1µM*,3.4%,.,.,.,20.6µM*
COc1cc(OC)c(NC(=O)Cn2c(=O)oc3cc(S(=O)(=O)N4CCCC4)ccc32)cc1Cl,18.4µM*,?,.,.,.,?
COc1ccc(NC(=O)CCc2ccnc(N3CCCC3)c2)c(OC)c1,.,29.9%,.,.,.,.
Cc1oc(-c2nc(C#N)c(NCc3ccco3)o2)cc1S(=O)(=O)N1CCCC1,.,28.2%,.,.,.,.
O=[N+]([O-])c1cc(C(F)(F)F)ccc1N1CCN(CCO)CC1,-13.8%,0.0%,-1.0%,9.6%,7.2%,-1.5%
CCn1ccc(C(=O)N2CCC3(CCC3NC(=O)COC)CC2)n1 (centres undefined),.,48.1%,.,.,.,.

# Source: PubChem
